Results as given in PubChem BioAssay (Tox21).
Where “and” joins values, the source holds several entries; their conditions need not be identical. Equal entries are not always repeated. Results filed as inconclusive are left out. Calls of active or inactive are those of the source. Unless noted, calls follow the shape of the dose curve; as a rule, active = well fitted curve in the direction sought with a large enough effect in the repeat runs; inconclusive = weak or mixed curves; inactive = no such curve, though single readings can be large; an effect the other way counts as inactive or inconclusive.

Key:
[1] = qHTS assay to identify small molecule antagonists of the thyroid receptor (TR) signaling pathway - cell viability counter screen (AID 743064); also: nearly all actives have a fitted effect of over 50% in size
Method in brief: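 GH3.TRE-Luc rat pituitary cells dosed after 4 hr plating, co-stimulated with T3 at 1 nM final, incubated 23.5 h at 37 C. Viability measured in the same wells by CellTiter-Fluor fluorescence after 30 min further at 37 C.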

[2] = qHTS assay to identify small molecule antagonists of the thyroid receptor (TR) signaling pathway (AID 743065); also: nearly all actives have a fitted effect of over 55% in size
Method in brief: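 GH3.TRE-Luc rat pituitary cells carrying two TR response elements driving luciferase were plated for 4 h, given compound plus 1 nM T3 (final), and incubated 23.5 h at 37 C. ONE-Glo luminescence measured reporter inhibition; CellTiter-Fluor fluorescence tracked cytotoxicity.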

[3] = test system: thyroid hormone receptor (rat, GH3 cells); test: qHTS assay to identify small molecule agonists of the thyroid receptor (TR) signaling pathway (AID 743066; calls by dose curve)
[4] = target: Estrogen receptor (Homo sapiens) (UniProt P03372); test: qHTS assay to identify small molecule antagonists of the estrogen receptor alpha (ER-alpha) signaling pathway (AID 743069; active = well fitted curve in the direction sought with a large enough effect in the signal ratio in the repeat runs, not every such curve was filed as active; the % refers to the signal ratio)
Chain of Estrogen receptor (Homo sapiens) (P03372 whole entry, looked up): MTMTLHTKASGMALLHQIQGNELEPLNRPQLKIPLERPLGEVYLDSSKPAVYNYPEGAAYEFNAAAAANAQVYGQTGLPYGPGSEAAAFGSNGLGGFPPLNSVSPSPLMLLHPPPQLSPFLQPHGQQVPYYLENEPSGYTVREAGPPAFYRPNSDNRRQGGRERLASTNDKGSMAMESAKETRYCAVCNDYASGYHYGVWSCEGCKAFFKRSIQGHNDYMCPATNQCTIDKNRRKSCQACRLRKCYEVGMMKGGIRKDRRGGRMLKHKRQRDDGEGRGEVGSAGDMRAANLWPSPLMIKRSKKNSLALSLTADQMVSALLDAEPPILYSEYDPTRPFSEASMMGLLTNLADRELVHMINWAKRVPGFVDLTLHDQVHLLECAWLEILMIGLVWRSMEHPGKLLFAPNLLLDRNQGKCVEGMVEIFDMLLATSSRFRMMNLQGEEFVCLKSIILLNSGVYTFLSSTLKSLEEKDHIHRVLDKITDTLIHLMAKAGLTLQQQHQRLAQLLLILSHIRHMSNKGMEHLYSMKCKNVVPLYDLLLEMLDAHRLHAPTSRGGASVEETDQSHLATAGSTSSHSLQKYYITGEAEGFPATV
Method in brief: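 HEK293 cells stably carrying an ER-alpha-UAS-bla beta-lactamase reporter were pre-cultured overnight in 2% charcoal-stripped FBS medium. Test compounds in DMSO were added together with 17beta-estradiol for 18 hr at 37C. Read-out was fluorescence after 2 hr with LiveBLAzer B/G FRET substrate at room temperature.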

[5] = qHTS assay to identify small molecule antagonists of the estrogen receptor alpha (ER-alpha) signaling pathway - cell viability counter screen (AID 743074; calls by dose curve; also: nearly all actives have a fitted effect of over 45% in size)
[6] = target: Estrogen receptor (Homo sapiens) (UniProt P03372); test: qHTS assay to identify small molecule agonists of the estrogen receptor alpha (ER-alpha) signaling pathway (AID 743075; calls by dose curve)
[7] = target: Estrogen receptor (Homo sapiens) (UniProt P03372); test: qHTS assay to identify small molecule agonists of the estrogen receptor alpha (ER-alpha) signaling pathway using the BG1 cell line (AID 743079); settings: BG1Luc4E2 cells, ERE-luciferase agonist, 22 h; also: nearly all actives have a fitted effect of over 20% in size
[8] = qHTS assay to identify small molecule antagonists of the estrogen receptor alpha (ER-alpha) signaling pathway using the BG1 cell line (AID 743080; calls by dose curve; also: nearly all actives have a fitted effect of over 25% in size)
Method in brief: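 Antagonist mode: compounds in DMSO were pinned onto BG1-Luc-4E2 cells alongside 17beta-estradiol agonist, incubated 21.5 h, and ERE-driven luciferase measured with ONE-Glo. Cytotoxicity was multiplexed using CellTiter-Fluor fluorescence.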

[9] = qHTS assay to identify small molecule antagonists of the estrogen receptor alpha (ER-alpha) signaling pathway using the BG1 cell line - cell viability counter screen (AID 743081);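 also: compound given together with 17beta-estradiol as the ER stimulus; nearly all actives have a fitted effect of over 45% in size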
Aromatase (Homo sapiens) = Aromatase (Homo sapiens) (UniProt P11511); test: qHTS assay to identify aromatase inhibitors (AID 743083); also: nearly all actives have a fitted effect of over 55% in size
Chain of Aromatase (Homo sapiens) (P11511 whole entry, looked up): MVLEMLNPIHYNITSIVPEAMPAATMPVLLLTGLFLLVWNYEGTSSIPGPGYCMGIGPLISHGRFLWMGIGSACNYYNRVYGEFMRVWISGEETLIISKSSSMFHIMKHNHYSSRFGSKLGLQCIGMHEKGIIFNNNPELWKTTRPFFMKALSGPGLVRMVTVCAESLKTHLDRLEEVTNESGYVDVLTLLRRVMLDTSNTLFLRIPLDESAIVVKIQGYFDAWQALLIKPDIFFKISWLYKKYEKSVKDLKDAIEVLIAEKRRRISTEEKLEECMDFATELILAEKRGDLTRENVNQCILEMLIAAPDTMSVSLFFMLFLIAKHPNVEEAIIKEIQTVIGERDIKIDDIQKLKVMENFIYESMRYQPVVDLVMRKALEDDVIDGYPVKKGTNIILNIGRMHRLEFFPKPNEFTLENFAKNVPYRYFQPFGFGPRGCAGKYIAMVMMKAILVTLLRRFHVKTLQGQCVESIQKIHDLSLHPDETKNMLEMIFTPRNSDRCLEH

[10] = qHTS assay to identify aromatase inhibitors - cell viability counter screen (AID 743084);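 also: cells stimulated with testosterone during compound exposure; nearly all actives have a fitted effect of over 55% in size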
[11] = qHTS assay to identify small molecule that activate the aryl hydrocarbon receptor (AhR) signaling pathway - cell viability counter screen (AID 743086);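 also: HepG2 liver cells carrying the AhR DRE luciferase reporter; nearly all actives have a fitted effect of over 45% in size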
Method in brief: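 HepG2-AhR-luc (HG2L7.5c1) cells, 4000/well, were preincubated 5 h at 37C, exposed to compound in qHTS format for 24 hr at 37C, then given CellTiter-Fluor for 30 min; viability was read as fluorescence in the reporter wells.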

[12] = target: Peroxisome proliferator-activated receptor gamma (Homo sapiens) (UniProt P37231); test: qHTS assay to identify small molecule agonists of the peroxisome proliferator-activated receptor gamma (PPARg) signaling pathway (AID 743094; active = well fitted activation curve with a large enough effect in the signal ratio in the repeat runs, not every such curve was filed as active; the % refers to the signal ratio)
Chain of Peroxisome proliferator-activated receptor gamma (Homo sapiens) (P37231 whole entry, looked up): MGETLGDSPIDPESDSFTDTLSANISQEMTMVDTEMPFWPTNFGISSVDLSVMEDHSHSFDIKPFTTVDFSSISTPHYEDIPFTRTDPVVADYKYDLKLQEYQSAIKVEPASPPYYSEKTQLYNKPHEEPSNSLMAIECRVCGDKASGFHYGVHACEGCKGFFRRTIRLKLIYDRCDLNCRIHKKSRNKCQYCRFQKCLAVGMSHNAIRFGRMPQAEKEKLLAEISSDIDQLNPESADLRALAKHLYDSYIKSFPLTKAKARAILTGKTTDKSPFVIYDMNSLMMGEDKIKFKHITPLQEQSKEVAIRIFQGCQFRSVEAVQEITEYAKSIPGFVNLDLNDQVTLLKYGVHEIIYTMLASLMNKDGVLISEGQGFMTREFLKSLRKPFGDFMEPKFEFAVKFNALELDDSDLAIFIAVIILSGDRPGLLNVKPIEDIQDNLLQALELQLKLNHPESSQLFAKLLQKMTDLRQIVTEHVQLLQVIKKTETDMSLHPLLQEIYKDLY
Method in brief: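 Compounds dissolved in DMSO were added to PPARg UAS-bla HEK293H cells for 17 h at 37C, and reporter expression was quantified by fluorescence intensity after 1 h with LiveBLAzer B/G FRET substrate.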

[13] = qHTS assay to identify small molecule antagonists of the peroxisome proliferator-activated receptor gamma (PPARg) signaling pathway - cell viability counter screen (AID 743194); settings: Potency: co-treated with 50 nM rosiglitazone; also: nearly all actives have a fitted effect of over 55% in size
Method in brief: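 PPARg-UAS-bla HEK293H cells were plated, rested 5 h at 37 C, then treated with compounds plus rosiglitazone (50 nM final) for 17 h at 37 C; viability was then read by CellTiter-Glo luminescence after 30 min at room temperature.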

[14] = qHTS assay for small molecule agonists of the antioxidant response element (ARE) signaling pathway (AID 743202; active = well fitted activation curve with a large enough effect in the signal ratio in the repeat runs, not every such curve was filed as active; the % refers to the signal ratio; also: potency is read from the fitted curve at half-maximal effect)
Method in brief: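 Read-out: LiveBLAzer B/G FRET substrate fluorescence after 2 h at room temperature, following 16 h compound treatment at 37 C of HepG2 cells carrying an ARE-driven beta-lactamase reporter.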

[15] = qHTS assay for small molecule activators of the heat shock response signaling pathway (AID 743210; active = well fitted activation curve with a large enough effect in the signal ratio in the repeat runs, with a control signal flat, not every such curve was filed as active; the % refers to the signal ratio)
Method in brief: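 HSE-bla HeLa cells (beta-lactamase reporter under heat shock response elements) were exposed to compounds for 5 h at 37 C, then loaded with LiveBLAzer B/G FRET substrate for 2.5 h at room temperature before fluorescence reading.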

[16] = target: Aryl hydrocarbon receptor (Homo sapiens) (UniProt P35869); test: qHTS assay to identify small molecule that activate the aryl hydrocarbon receptor (AhR) signaling pathway (AID 743085);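 also: HG2L7.5c1 human HepG2 liver cells with stably integrated DRE-driven firefly reporter; nearly all actives have a fitted effect of over 15% in size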
Chain of Aryl hydrocarbon receptor (Homo sapiens) (P35869 whole entry, looked up): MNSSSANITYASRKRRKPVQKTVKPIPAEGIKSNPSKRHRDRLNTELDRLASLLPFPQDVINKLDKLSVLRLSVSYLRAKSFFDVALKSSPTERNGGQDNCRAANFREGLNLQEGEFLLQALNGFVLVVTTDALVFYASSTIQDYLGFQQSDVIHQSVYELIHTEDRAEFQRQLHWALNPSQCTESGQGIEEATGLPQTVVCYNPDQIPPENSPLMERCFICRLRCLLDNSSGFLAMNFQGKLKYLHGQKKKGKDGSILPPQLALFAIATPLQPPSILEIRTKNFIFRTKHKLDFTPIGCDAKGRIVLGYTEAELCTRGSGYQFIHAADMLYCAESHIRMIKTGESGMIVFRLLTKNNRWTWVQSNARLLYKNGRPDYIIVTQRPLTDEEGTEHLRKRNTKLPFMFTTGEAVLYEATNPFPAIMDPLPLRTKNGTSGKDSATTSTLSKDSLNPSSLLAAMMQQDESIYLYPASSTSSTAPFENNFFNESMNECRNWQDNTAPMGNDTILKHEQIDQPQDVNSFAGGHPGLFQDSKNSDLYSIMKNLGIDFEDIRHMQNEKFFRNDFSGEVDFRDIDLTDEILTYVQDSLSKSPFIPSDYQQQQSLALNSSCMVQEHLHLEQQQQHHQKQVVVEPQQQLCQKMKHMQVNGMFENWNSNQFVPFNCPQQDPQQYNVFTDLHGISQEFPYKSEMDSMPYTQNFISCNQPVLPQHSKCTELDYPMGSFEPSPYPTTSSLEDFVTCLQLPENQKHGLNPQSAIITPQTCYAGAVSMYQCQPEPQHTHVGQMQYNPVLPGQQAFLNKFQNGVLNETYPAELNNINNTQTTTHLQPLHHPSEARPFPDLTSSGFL
Method in brief: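 HepG2 cells stably carrying a 20-DRE firefly luciferase reporter (HG2L7.5c1) treated with compound for 24 hr at 37C. Luciferase read by ONE-Glo luminescence, with CellTiter-Fluor viability read first.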

[17] = target: Peroxisome proliferator-activated receptor gamma (Homo sapiens) (UniProt P37231); test: qHTS assay to identify small molecule antagonists of the peroxisome proliferator-activated receptor gamma (PPARg) signaling pathway (AID 743191; calls by dose curve; also: nearly all actives have a fitted effect of over 30% in size)
Method in brief: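 GeneBLAzer PPARg UAS-bla HEK293H cells carrying a UAS-driven beta-lactamase reporter were plated at 3000 cells/well, preincubated 5 h at 37C, then given compound for 17 h at 37C; LiveBLAzer B/G FRET substrate was read after 1 h at room temperature.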

[18] = qHTS assay for small molecule agonists of the antioxidant response element (ARE) signaling pathway - cell viability counter screen (AID 743203; calls by dose curve; also: nearly all actives have a fitted effect of over 55% in size)
Method in brief: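 Following 16 hrs of compound treatment at 37C, HepG2 cells with an ARE-controlled beta-lactamase gene were lysed with CellTiter-Glo. Luminescence was read after 30 min at room temperature.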

[19] = qHTS assay for small molecule activators of the heat shock response signaling pathway - cell viability counter screen (AID 743209); also: nearly all actives have a fitted effect of over 50% in size
Method in brief: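 Readout: CellTiter-Glo luminescence, 30 min at room temperature. System: HSE-bla HeLa cells, 1500/well, plated overnight. Treatment: compounds in DMSO, 5 h at 37 C.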
% is scaled to controls: 0 for no effect and ±100 for the full control effect.

CC(C)CP(=S)(S)CC(C)C
inactive: Potency [1] | Potency [2] | Potency [3] | Potency [4] | outcome [5] | Potency [6] | activation ([7]; at 70.3 µM (top of the series)) -12.9% | Potency [8] | Potency [9] | Potency (Aromatase (Homo sapiens)) | Potency [10] | outcome [11] | outcome [12] | Potency [13] | Potency [14] | outcome [15]

C=CC1CC=CCC1 (stereo not given)
inactive: Potency [1] | Potency [2] | Potency [3] | Potency [4] | outcome [5] | Potency [6] | activation ([7]; at 70.3 µM (top of the series)) 11% | Potency [8] | Potency [9] | Potency (Aromatase (Homo sapiens)) | Potency [10] | Potency [16] | outcome [11] | outcome [12] | Potency [17] | Potency [13] | Potency [14] | Potency [18] | Potency [19] | outcome [15]

N#CCBr
inactive: Potency [1] | Potency [2] | Potency [3] | Potency [4] | outcome [5] | Potency [6] | activation ([7]; at 95 µM (top of the series)) 0.199% | Potency [8] | Potency [9] | Potency (Aromatase (Homo sapiens)) | Potency [10] | Potency [16] | outcome [11] | Potency [13] | Potency [14] | Potency [18] | Potency [19] | outcome [15]

OCCBr
inactive: Potency [1] | Potency [2] | Potency [3] | Potency [4] | outcome [5] | Potency [6] | activation ([7]; at 70.3 µM (top of the series)) 6.61% | Potency [8] | Potency [9] | Potency (Aromatase (Homo sapiens)) | Potency [10] | Potency [16] | outcome [11] | outcome [12] | Potency [17] | Potency [13] | Potency [18] | Potency [19] | outcome [15]
active: Potency [14] 27.4 µM

OC(Cn1cncn1)(c1ccc(F)cc1)c1ccccc1F (stereo not given)
inactive: Potency [1] | Potency [2] | Potency [3] | Potency [4] | outcome [5] | Potency [6] | activation ([7]; at 70.3 µM (top of the series)) -1% | Potency [9] | Potency [10] | Potency [16] | outcome [11] | outcome [12] | Potency [17] | Potency [13] | Potency [14] | Potency [18] | Potency [19] | outcome [15]

CC(C)NCC(O)c1ccc(N)c(C#N)c1 (stereo not given)
inactive: Potency [1] | Potency [2] | Potency [3] | Potency [4] | outcome [5] | Potency [6] | activation ([7]; at 70.3 µM (top of the series)) -15.4% | Potency [8] | Potency [9] | Potency (Aromatase (Homo sapiens)) | Potency [10] | Potency [16] | outcome [11] | outcome [12] | Potency [17] | Potency [13] | Potency [14] | Potency [18] | Potency [19]

Nc1cc2c3c(c1)C(c1ccccc1)=N[C@@H](NC(=O)c1cccnc1)C(=O)N3CC2
inactive: Potency [1] | Potency [2] | Potency [3] | Potency [4] | outcome [5] | Potency [6] | activation ([7]; at 70.3 µM (top of the series)) -22.1% | Potency [9] | Potency (Aromatase (Homo sapiens)) | Potency [10] | Potency [16] | outcome [11] | Potency [17] | Potency [13] | Potency [14] | Potency [18] | Potency [19] | outcome [15]

Cc1coc2c1CCC(C)C2 (stereo not given)
inactive: Potency [1] | Potency [2] | Potency [3] | Potency [4] | outcome [5] | Potency [6] | Potency [8] | Potency [9] | Potency (Aromatase (Homo sapiens)) | Potency [10] | outcome [11] | Potency [13] | Potency [19]

CCCCN(CCCCO)N=O
inactive: Potency [1] | Potency [2] | Potency [3] | Potency [4] | outcome [5] | Potency [6] | activation ([7]; at 70.3 µM (top of the series)) -3.24% | Potency [8] | Potency [9] | Potency (Aromatase (Homo sapiens)) | Potency [10] | Potency [16] | outcome [11] | outcome [12] | Potency [17] | Potency [13] | Potency [14] | Potency [19]

CCCCCCI
inactive: Potency [1] | Potency [2] | Potency [3] | Potency [4] | outcome [5] | Potency [6] | activation ([7]; at 70.3 µM (top of the series)) 1.45% | Potency [9] | Potency (Aromatase (Homo sapiens)) | Potency [10] | Potency [16] | outcome [11] | outcome [12] | Potency [17] | Potency [13] | Potency [14] | Potency [18] | Potency [19] | outcome [15]

[O]=[Cd]
inactive: Potency [1] | Potency [2] | Potency [3] | Potency [4] | outcome [5] | Potency [6] | activation ([7]; at 70.3 µM (top of the series)) -13.8% and 18.3% | Potency [8] | Potency [9] | Potency (Aromatase (Homo sapiens)) | Potency [10] | Potency [16] | outcome [11] | outcome [12] | Potency [17] | Potency [13] | Potency [14] | Potency [18] | Potency [19] | outcome [15]

Cc1nc(N)nc(N)n1
inactive: Potency [1] | Potency [2] | Potency [3] | Potency [4] | outcome [5] | Potency [6] | activation ([7]; at 95 µM (top of the series)) 2.81% | Potency [8] | Potency [9] | Potency (Aromatase (Homo sapiens)) | Potency [10] | Potency [16] | outcome [11] | Potency [13] | Potency [18] | Potency [19] | outcome [15]

O=C(O)c1ccc2[nH]cc(CCCCN3CC=C(c4ccccc4)CC3)c2c1
inactive: Potency [1] | Potency [2] | Potency [3] | Potency [4] | outcome [5] | Potency [6] | activation ([7]; at 70.3 µM (top of the series)) -2.02% | Potency [9] | Potency (Aromatase (Homo sapiens)) | Potency [10] | Potency [16] | outcome [11] | outcome [12] | Potency [13] | Potency [19]

CCN(CC)C(C)C(=O)c1ccccc1 (stereo not given)
inactive: Potency [1] | Potency [2] | Potency [3] | Potency [4] | outcome [5] | Potency [6] | activation ([7]; at 70.3 µM (top of the series)) 0.375% | Potency [9] | Potency (Aromatase (Homo sapiens)) | Potency [10] | outcome [11] | outcome [12] | Potency [17] | Potency [13] | Potency [14] | Potency [18] | Potency [19] | outcome [15]

CCC1(c2ccccc2)C(=O)NC(=O)NC1=O
inactive: Potency [1] | Potency [2] | Potency [3] | Potency [4] | outcome [5] | Potency [6] | activation ([7]; at 70.3 µM (top of the series)) -1.3% | activation ([7]; at 95 µM (top of the series)) -10.3% | Potency [8] | Potency [9] | Potency (Aromatase (Homo sapiens)) | Potency [10] | Potency [16] | outcome [11] | outcome [12] | Potency [17] | Potency [13] | Potency [14] | Potency [18] | Potency [19] | outcome [15]
